Test results from PubChem BioAssay (NCI).
“And” between values parts separate entries of the source, which are not always exact repeats. Identical values can stand only once. Compounds without any hit were thinned out: in the full panel of roughly 83,000, 20% have a hit.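 Treatment: one concentration, 48 hours, 96-well format. Scoring: percent growth, with anything below 10 considered active.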 The source made the active and inactive calls.

Experiments:
Test in all cases: NCI-60 one-dose screen, 48 h (100 = growth as untreated, 0 = no growth, -100 = all killed)
[1] = test system: HCT-15 colon; conditions: 10 µM
[2] = test system: HT29 colon; conditions: 10 µM
[3] = test system: SNB-75 CNS; conditions: 10 µM
[4] = test system: SNB-19 CNS; conditions: 10 µM
[5] = test system: U251 CNS; conditions: 10 µM
[6] = test system: PC-3 prostate; conditions: 10 µM
[7] = test system: SK-MEL-5 melanoma; conditions: 10 µM
[8] = test system: LOX IMVI melanoma; conditions: 10 µM
[9] = test system: SK-MEL-28 melanoma; conditions: 10 µM
[10] = test system: UACC-62 melanoma; conditions: 10 µM unless noted

Structure (SMILES)	growth [1]	growth [2]	growth [3]	growth [4]	growth [5]	growth [6]	growth [7]	growth [8]	growth [9]	growth [10]
O=[N+]([O-])/C=C/c1ccc([N+](=O)[O-])cc1	-30.1% (active) and 12.6% (inactive)	-46.8% (active) and 72.9% (inactive)	48.7% (inactive) and 90.1% (inactive)	72.6% (inactive) and 96.2% (inactive)	-16.5% (active) and 87.8% (inactive)	43.4% (inactive) and 92% (inactive)	97.9% (inactive)	-90.1% (active) and 70% (inactive)	82.2% (inactive) and 103% (inactive)	–
CC[C@@H](C)[C@@H]1NC(=O)C(NC(=O)C(CC(C)C)N(C)C(=O)C2CCCN2C(=O)C(C)O)C(C)OC(=O)C(Cc2ccc(OC)cc2)N(C)C(=O)C2CCCN2C(=O)C(CC(C)C)NC(=O)C(C)C(=O)C(C(C)C)OC(=O)C[C@H]1O (some centres not stated)	-32.7% (active)	-53.2% (active)	-95.7% (active)	-44% (active)	-43.8% (active)	-37.2% (active)	–	-70.2% (active)	–	-68.9% (active)
CC(Cc1ccc2c(c1)OCO2)NN (configuration not stated)	102% (inactive)	98.7% (inactive)	90.6% (inactive)	105% (inactive)	88.9% (inactive)	76.3% (inactive)	–	92.2% (inactive)	105% (inactive)	95.6% (inactive)
[O-][n+]1ccccc1S	32.8% (inactive)	4.75% (active)	56.5% (inactive)	59.9% (inactive)	29.9% (inactive)	30.8% (inactive)	–	1.84% (active)	34.1% (inactive)	13.6% (inactive)
C[C@]12CC[C@H]3[C@@H](CCC4=CC(=O)CC[C@@H]43)[C@@H]1CC[C@@H]2OC(=O)N(CCCl)N=O	66.8% (inactive)	59% (inactive)	50.1% (inactive)	34.5% (inactive)	30.6% (inactive)	43.1% (inactive)	–	39.3% (inactive)	90.2% (inactive)	20.6% (inactive)
C/C(=C\c1ccc(Cl)c(Cl)c1)[N+](=O)[O-]	-66.8% (active) and 101% (inactive)	-52.3% (active) and 102% (inactive)	90.3% (inactive)	87.4% (inactive) and 103% (inactive)	-23.9% (active) and 87.8% (inactive)	-35% (active) and 85.2% (inactive)	–	-75.1% (active) and 90.1% (inactive)	-24.5% (active) and 103% (inactive)	13.5% (inactive) and 92.4% (inactive)
N#CCc1ccccc1	102% (inactive)	114% (inactive)	105% (inactive)	98.6% (inactive)	95.8% (inactive)	96.9% (inactive)	–	94.1% (inactive)	106% (inactive)	102% (inactive)
NC(=O)c1cc([N+](=O)[O-])c(Cl)c([N+](=O)[O-])c1Cl	-63.9% (active)	-88.4% (active)	65.1% (inactive)	74% (inactive)	-81.5% (active)	46.7% (inactive)	–	-50% (active)	39.6% (inactive)	5.65% (active)
ClCc1ccc2ccccc2n1	103% (inactive)	94.1% (inactive)	81.8% (inactive)	103% (inactive)	103% (inactive)	92.1% (inactive)	–	80.5% (inactive)	110% (inactive)	74.9% (inactive)
Cc1cc([N+](=O)[O-])c2ccccc2[n+]1[O-]	-25.7% (active) and -13.2% (active)	-24.6% (active) and -48.6% (active)	-63.6% (active) and -53.8% (active)	-4.83% (active) and -14.1% (active)	-12.7% (active) and -32.2% (active)	-10.8% (active) and -56% (active)	–	7.14% (active) and -48.7% (active)	41.8% (inactive) and 15.2% (inactive)	-55.5% (active) and -86.3% (active)
NC(=O)c1cc([N+](=O)[O-])c(Cl)c([N+](=O)[O-])c1	45.5% (inactive)	-7.93% (active)	98.6% (inactive)	107% (inactive)	69.4% (inactive)	62.2% (inactive)	107% (inactive)	24.7% (inactive)	118% (inactive)	–
CC(C)C1(NC(=O)C2CC3c4cccc5[nH]cc(c45)CC3N(C)C2)OC2(O)C3CCCN3C(=O)C(Cc3ccccc3)N2C1=O (configuration not stated)	89.3% (inactive)	101% (inactive)	-1.61% (active)	102% (inactive)	98.8% (inactive)	81.1% (inactive)	–	91% (inactive)	–	–
[Cl][Hg][c]1ccc2ccccc2c1	-72.3% (active)	-71.3% (active)	-85.3% (active)	-62.9% (active)	93.1% (inactive)	-35.1% (active)	–	-100% (active)	-89% (active)	-43% (active)
CC12OOC(c3ccccc31)c1c2ccc2ccccc12 (configuration not stated)	-93.2% (active)	-81.3% (active)	-20.4% (active)	64.8% (inactive)	50.3% (inactive)	-74.4% (active)	–	-91.2% (active)	–	59.6% (inactive)
